Here are results for 23 molecules from PubChem BioAssay.

The source made the active and inactive calls.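 The calls were made as follows: active = Her2 level under about 52% in both replicate screens, with viability over 70% of control (limit read from the data); inconclusive = Her2 under the limit in one screen only, or viability under 70%; inactive = Her2 level above the set limit.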

This test deals with Receptor tyrosine-protein kinase erbB-2 (Homo sapiens) (UniProt P04626). The test is described as follows: Her2 expression decrease, cell viability multiplex – SKBR3 breast tumor cells, AlphaScreen, ATP viability, primary screen (AID 461).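 Also: lower value means less Her2 protein in the cells.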 The settings on record: 18-24 h, at 10 µM, active compounds read low. In general terms: In Alpha technology, singlet oxygen from a donor bead excites a nearby acceptor bead.
Chain of Receptor tyrosine-protein kinase erbB-2 (Homo sapiens) (P04626 whole entry, looked up): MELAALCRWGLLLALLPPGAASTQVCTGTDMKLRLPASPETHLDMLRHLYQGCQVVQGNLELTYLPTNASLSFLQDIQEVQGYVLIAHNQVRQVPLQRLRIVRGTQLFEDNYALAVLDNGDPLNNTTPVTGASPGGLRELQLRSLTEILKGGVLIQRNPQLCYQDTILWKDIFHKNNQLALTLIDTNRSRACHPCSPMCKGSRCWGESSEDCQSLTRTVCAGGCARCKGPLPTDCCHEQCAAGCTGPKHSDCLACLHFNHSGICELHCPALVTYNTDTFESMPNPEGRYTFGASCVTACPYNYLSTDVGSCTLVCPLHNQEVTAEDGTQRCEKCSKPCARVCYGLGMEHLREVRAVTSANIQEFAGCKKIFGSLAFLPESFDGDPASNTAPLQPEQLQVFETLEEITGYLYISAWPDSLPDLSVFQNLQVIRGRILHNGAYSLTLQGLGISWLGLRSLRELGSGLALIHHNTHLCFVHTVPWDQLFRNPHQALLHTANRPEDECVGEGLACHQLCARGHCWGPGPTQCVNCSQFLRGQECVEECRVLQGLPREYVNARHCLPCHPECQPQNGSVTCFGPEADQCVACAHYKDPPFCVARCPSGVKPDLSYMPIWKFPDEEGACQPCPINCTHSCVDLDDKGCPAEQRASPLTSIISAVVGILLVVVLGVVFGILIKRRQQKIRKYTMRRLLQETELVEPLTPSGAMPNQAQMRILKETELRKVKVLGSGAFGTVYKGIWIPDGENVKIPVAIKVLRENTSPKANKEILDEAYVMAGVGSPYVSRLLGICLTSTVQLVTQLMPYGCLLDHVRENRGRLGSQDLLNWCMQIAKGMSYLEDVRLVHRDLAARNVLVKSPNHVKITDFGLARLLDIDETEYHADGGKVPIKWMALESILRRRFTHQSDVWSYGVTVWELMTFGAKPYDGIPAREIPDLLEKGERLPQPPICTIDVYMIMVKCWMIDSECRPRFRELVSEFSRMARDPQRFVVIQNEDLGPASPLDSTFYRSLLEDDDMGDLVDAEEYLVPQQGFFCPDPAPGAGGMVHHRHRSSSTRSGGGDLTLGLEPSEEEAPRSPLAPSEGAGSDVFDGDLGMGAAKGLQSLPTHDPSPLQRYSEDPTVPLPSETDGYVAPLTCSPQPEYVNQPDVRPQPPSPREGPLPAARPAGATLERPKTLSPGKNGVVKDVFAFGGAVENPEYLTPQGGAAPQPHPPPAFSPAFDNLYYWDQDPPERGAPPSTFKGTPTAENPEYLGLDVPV
For `CC(=O)CCc1ccc(OCCCCn2cncn2)cc1`, the Her2 level was 105% (inactive). Turning to `CCCC(=O)Nc1ccc(NC(=O)c2ccccc2OC)cn1`, the Her2 level is 101% (inactive). In the case of `CCOC(=O)c1[nH]c(C)c(C(=O)Nc2ccccc2F)c1C` it was 75.5% (inactive); in that of `COc1ccccc1C(=O)N1CCN(CCc2ccccc2)CC1`, 124% (inactive); in that of `CCN1CCN(c2c(Cl)cccc2NC(=O)c2ccc3c(c2)OCCO3)CC1`, 84.5% (inactive). In the case of `COc1ccccc1NS(=O)(=O)c1ccc(OC)c(OC)c1` it was 85% (inactive); in that of `CN(C(=O)c1ccc(S(=O)(=O)NC2CCCC2)cc1)C1CCCCC1`, 87% (inactive); in that of `C/C(N)=C(/C#N)C(=O)COC(=O)c1cc(S(=O)(=O)N2CCCCC2)ccc1C`, 79.5% (inactive). In the case of `CC(=O)Nc1ccc(-c2cc3ccccc3o2)cc1` it was 89% (inactive). On to `CCN(CC)S(=O)(=O)c1ccc2oc(C(=O)O)c(C)c2c1`, for which the Her2 level was 100% (inactive). As for `CCn1c(=O)cc(SCC(=O)Nc2ccc3c(c2)OCO3)c2ccccc21`, the figure is 88% (inactive); as for `CN(C(=O)c1ccncc1)C1CC(C)(C)N(O)C(C)(C)C1`, 96.5% (inactive). As for `CCCC(=O)Nc1ccccc1NC(=O)CN(C)S(=O)(=O)c1ccc(C)cc1`, the figure is 114% (inactive). Turning to `Cn1c(=O)cc(OCC(=O)NCCCN2CCN(Cc3ccccc3)CC2)c2ccccc21`, the Her2 level was 104% (inactive). As for `CCNC(=O)C1CC(=O)N(Cc2ccc3c(c2)OCO3)C(=Nc2ccc(OCC)cc2)S1` (stereo not drawn), the figure is 76% (inactive); as for `Cc1cc(-c2ccccc2)nc2cc(C(N)=O)nn12`, 94% (inactive); as for `Cc1ccc(C)c(-n2c(Cc3cc(=O)[nH]c(=O)[nH]3)nnc2SCC(=O)NCc2ccco2)c1`, 142% (inactive). In the case of `Cn1c(C(=O)NCCC2=CCCCC2)cc2c(=O)n3ccccc3nc21` it was 98.5% (inactive); in that of `O=C1CCC(c2ccccc2)N1C(=O)c1cccnc1` (stereo not drawn), 95.5% (inactive); in that of `Cc1ccc(-n2nnnc2SCC(=O)N2CCc3ccccc3C2)cc1`, 82.5% (inactive).

`COC(=O)c1oc2ccc(OC)cc2c1N`: the Her2 level is 88% (inactive). In the case of `O=C(C1CCC(CNS(=O)(=O)c2cccc3cccnc23)CC1)N1CCCC1` (stereo not drawn) it was 104% (inactive); in that of `FC(F)(F)C(F)(F)C(F)(F)c1nnc2ccc(N3CCOCC3)nn12`, 118% (inactive).
